According to PubChem BioAssay (NCI):
Compounds without any hit were thinned out: in the full panel of roughly 83,000, 20% have a hit.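 Interpretation: 100, growth as untreated; towards 0, rising growth inhibition; 0, no net growth; 0 to -100, cell death. Compounds scoring below 10 were considered active.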 The source made the active and inactive calls.

How the values were obtained:
Assay in all cases: NCI-60 one-dose screen, 48 h (100 = growth as untreated, 0 = no growth, -100 = all killed)
Conditions in all cases: 10 µM
SK-MEL-2 melanoma = system: SK-MEL-2 melanoma
EKVX NSCLC = system: EKVX NSCLC
SN12C renal = system: SN12C renal
TK-10 renal = system: TK-10 renal
ACHN renal = system: ACHN renal
CAKI-1 renal = system: CAKI-1 renal
A498 renal = system: A498 renal
CCRF-CEM leukemia = system: CCRF-CEM leukemia
MOLT-4 leukemia = system: MOLT-4 leukemia
UO-31 renal = system: UO-31 renal

Measured: growth

Cc1nc2c(cnn2-c2ccccc2)c(=O)n1-c1ccc(NC(=O)c2ccc(F)cc2)cc1
active: MOLT-4 leukemia 5.38%
inactive: SK-MEL-2 melanoma 77.9% | EKVX NSCLC 30.2% | SN12C renal 74.4% | TK-10 renal 71% | ACHN renal 61% | CAKI-1 renal 65.7% | A498 renal 86.8% | CCRF-CEM leukemia 34.8%

Cn1cc(-c2cc(N)n3nc(-c4c[nH]c5ccc(Br)cc45)cc3n2)c2cccnc21
active: SK-MEL-2 melanoma -56.4% | EKVX NSCLC -86.7% | UO-31 renal -78.8% | TK-10 renal -85.9% | ACHN renal -98.9% | CAKI-1 renal -60.7% | A498 renal -85.9% | CCRF-CEM leukemia -19.1% | MOLT-4 leukemia -23.8%

O=C1Nc2cc(Cl)ccc2/C1=C/c1cccc(OCc2ccccc2)c1
inactive: EKVX NSCLC 11.3% | TK-10 renal 33.6% | A498 renal 49.9%
active: SK-MEL-2 melanoma -31.8% | SN12C renal -26.7% | ACHN renal 9.76% | CAKI-1 renal 9.35% | CCRF-CEM leukemia 0.155% | MOLT-4 leukemia 5.59%

Cc1noc2c(Cc3ccc([N+](=O)[O-])cc3)nn(CC(=O)N/N=C/c3ccc(Cl)cc3)c(=O)c12
inactive: SK-MEL-2 melanoma 90.5% | SN12C renal 54% | UO-31 renal 40.8% | TK-10 renal 71.9% | ACHN renal 19.4% | CAKI-1 renal 52.3% | A498 renal 80.1% | CCRF-CEM leukemia 95.6% | MOLT-4 leukemia 97.8%

O=C1Nc2ccc(Cl)cc2/C1=C/c1cccc(OCc2ccccc2)c1
inactive: SK-MEL-2 melanoma 28.4% | SN12C renal 36.1% | TK-10 renal 77.2% | ACHN renal 24.3% | CAKI-1 renal 34.6% | A498 renal 84.2%
active: CCRF-CEM leukemia -21.5% | MOLT-4 leukemia -20.6%

C=C1CCC2C3(C)COC(c4cc(F)cc(F)c4)OC3CCC2(C)C1C/C=C1/C(=O)OCC1O (stereo unspecified)
inactive: A498 renal 106% | CCRF-CEM leukemia 15.1%
active: SK-MEL-2 melanoma -60.8% | SN12C renal -31.6% | UO-31 renal -97.1% | TK-10 renal -86.3% | ACHN renal -99.6% | CAKI-1 renal -73.2% | MOLT-4 leukemia 8.72%

Cc1ccc(C(=O)NNC(=O)CSc2nc3ccccc3c(=O)[nH]2)cc1
inactive: SK-MEL-2 melanoma 107% | SN12C renal 94.1% | UO-31 renal 75.2% | TK-10 renal 107% | ACHN renal 107% | CAKI-1 renal 95.7% | A498 renal 94.6% | CCRF-CEM leukemia 98.8% | MOLT-4 leukemia 96.4%

CC(=O)Nc1ccc(-c2cn(-c3cccc(C(=O)Nc4ccc(Cl)c(C(F)(F)F)c4)c3)nn2)cn1
inactive: CCRF-CEM leukemia 30%
active: SK-MEL-2 melanoma -38.3% | SN12C renal -48.4% | UO-31 renal -56% | TK-10 renal -18% | ACHN renal -52.5% | CAKI-1 renal -27.8% | A498 renal -63.1% | MOLT-4 leukemia 7.02%

CC1(C)CC[C@]23CC[C@]4(C)[C@H](CC[C@@H]5[C@@]6(C)CC[C@H](N)C(C)(C)[C@@H]6CC[C@]54C)[C@H]2[C@H]1OC3=O
active: SK-MEL-2 melanoma -77.2% | SN12C renal -96% | UO-31 renal -96.7% | TK-10 renal -90.1% | ACHN renal -100% | A498 renal -90.3% | CCRF-CEM leukemia -32.4%

Nc1nc(-c2ccccc2)cc(-c2cc3ccccc3nc2Cl)n1
active: CCRF-CEM leukemia 1.2%
inactive: SK-MEL-2 melanoma 97.1% | SN12C renal 83% | TK-10 renal 111% | ACHN renal 89.1% | CAKI-1 renal 80.1% | A498 renal 108% | MOLT-4 leukemia 59.2%

Cc1ccc(-c2nc(Nc3ccc(C)c(S(N)(=O)=O)c3)c3ccccc3n2)cc1
inactive: SK-MEL-2 melanoma 118% | SN12C renal 69% | UO-31 renal 85.9% | TK-10 renal 120% | ACHN renal 64.1% | CAKI-1 renal 91% | A498 renal 106% | CCRF-CEM leukemia 85.1% | MOLT-4 leukemia 71.5%

C=C1CCC2C3(C)COC(c4cccc(F)c4)OC3CCC2(C)C1CC(O)C1=CCOC1=O (stereo unspecified)
inactive: SK-MEL-2 melanoma 75.9% | SN12C renal 44.3% | UO-31 renal 57.1% | TK-10 renal 113% | ACHN renal 68.6% | CAKI-1 renal 74.7% | A498 renal 125% | CCRF-CEM leukemia 23.2% | MOLT-4 leukemia 41%

CO[C@@H]1CSSC1Cn1nc(-c2ccc(Oc3ccccc3)cc2)c2c(N)ncnc21 (stereo partly specified)
inactive: SK-MEL-2 melanoma 27.2% | SN12C renal 60.6% | UO-31 renal 21.3% | TK-10 renal 20.3% | ACHN renal 40.4% | CAKI-1 renal 32.4% | A498 renal 80.8%
active: CCRF-CEM leukemia -8.26% | MOLT-4 leukemia -16.6%

NC(=Nc1ccc(OCCCCCCCCn2ccnn2)cc1)c1ccccc1
inactive: SK-MEL-2 melanoma 14.8% | SN12C renal 32.3% | UO-31 renal 40.7% | TK-10 renal 70.9% | ACHN renal 34.4% | CAKI-1 renal 37.9% | A498 renal 98.1% | CCRF-CEM leukemia 15.6%

O=c1[nH][nH]c(Nc2ccccc2)c1N=Nc1ccc(F)cc1
inactive: SK-MEL-2 melanoma 94.1% | SN12C renal 79.6% | UO-31 renal 66.2% | TK-10 renal 94.5% | ACHN renal 86.2% | A498 renal 110% | CCRF-CEM leukemia 93.9%

COc1ccc(-c2nc(Nc3ccccc3S(N)(=O)=O)c3ccccc3n2)cc1
active: CAKI-1 renal 7.47%
inactive: SK-MEL-2 melanoma 110% | SN12C renal 26.3% | UO-31 renal 29.2% | TK-10 renal 67.4% | A498 renal 92% | CCRF-CEM leukemia 64.1% | MOLT-4 leukemia 21.1%

CN1CCN(c2ccc(Nc3nc(NCCNC(=O)c4ccc(C(F)(F)F)cc4)c4sccc4n3)cc2)CC1
active: SK-MEL-2 melanoma -41.9% | UO-31 renal 4.76% | CCRF-CEM leukemia -31.1%
inactive: SN12C renal 73.6% | TK-10 renal 12% | ACHN renal 10.7% | CAKI-1 renal 22.5% | A498 renal 69%

Clc1cccc(N/N=C/c2c[nH]c3ccccc23)n1
active: CCRF-CEM leukemia 8.71%
inactive: SK-MEL-2 melanoma 73.3% | SN12C renal 16.8% | UO-31 renal 10.4% | TK-10 renal 71.7% | ACHN renal 44.7% | CAKI-1 renal 35.5% | A498 renal 75.7% | MOLT-4 leukemia 23.8%

O=C(/C=C/Nc1ccc(F)cc1F)c1ccc2c(c1)Nc1ccccc1S2
inactive: SK-MEL-2 melanoma 86.5% | SN12C renal 82% | UO-31 renal 80.3% | TK-10 renal 100% | ACHN renal 78.6% | CAKI-1 renal 83.9% | A498 renal 108% | CCRF-CEM leukemia 73.8% | MOLT-4 leukemia 66.7%

N#Cc1ccc(NC(=O)CSc2ccc(-c3ccc(Br)cc3)nn2)cc1
inactive: SK-MEL-2 melanoma 57.9% | SN12C renal 73.5% | UO-31 renal 54.6% | TK-10 renal 103% | ACHN renal 64.5% | CAKI-1 renal 67.2% | A498 renal 89.4% | CCRF-CEM leukemia 57.9% | MOLT-4 leukemia 42.6%
